Data as given in PubChem BioAssay (NCATS).
Several values for one entry are separate records, joined by “and”; a condition that tells them apart may be missing. Identical values can stand only once. Results filed as inconclusive are left out. Activity calls are given as the source filed them. Calls come from the whole dose curve; as a rule, active = well fitted cell-killing curve with a large enough effect; inconclusive = small, poorly fitted or top-dose-only effect, or effect the other way; inactive = no such curve, though single readings can be large or run the other way.

test: Viability qHTS for spleen associated tyrosine kinase inhibitor (SYKi) drug resistant MV4-11 cells (AID 1963824); conditions: SYKi-resistant MV4-11 viability, CellTiter-Glo, 72 h; series mostly up to 45 µM; note: nearly all actives have a fitted effect of over 35% in size
Description: Department of Medicine, Hematology/Oncology
University Hospital Frankfurt, Germany.
Trials have shown promising clinical activity of the selective SYK inhibitor entospletinib in patients with high expressing HOXA9/MEIS1 acute leukemias. As the development of resistance mechanisms is a common problem in the use of targeted drugs, we performed a chemical library screen to identify drug sensitivities in SYK inhibitor resistant AML cells. […] Glucocorticoids are potent immunosuppressants which work in part by inhibiting the transcription of cytokine genes.
Described herein is a viability screen to look for activity in the SYK inhibitor drug resistant cell line against four NCATS compound libraries (MIPE 5.0, NPC, NPACT, and Kinase) totaling 11372 compounds. Active hits were reacquired for confirmation and further secondary assay testing.
SEQUENCE No. (e.g., 1, 2, 3, etc.); […] (e.g., Cells, Incubation, Reagent, etc.); VALUE; DESCRIPTION.
1; Media; 2uL; white, solid-bottom Corning assay plate.
2; Compounds; 23nL; Echo acoustic dispenser.
3; Cell; 5uL; 500 cells per well.
4: Incubation; 72hr; 37 C, 5% CO2, 95% humidity.
5; Reagent; 3uL; CellTiter-Glo reagent (Promega).
6; Incubation; 10min; room temperature.
7; Detection; Luminescence; ViewLux plate reader (PerkinElmer).
NOTES (numbers refer to Sequence numbers above
1. Quantitative high-throughput screening (qHTS) of small molecule compounds was conducted on drug resistant SYKi MV4-11 cell line.
2. Twenty-three nanoliter of small molecule compounds were added to each assay plates using the Echo acoustic dispenser (Beckman Coulter).
3. Cells were seeded into the assay plates at a final density of 500 cells in 5uL of media per well using the Multidrop Combi dispenser.
4. Plates were covered with stainless steel gasketed lids and incubated for 72 hours at standard cell culture conditions.
5. Viability was assessed by adding 3uL of CellTiter-Glo detection reagent (Promega).
6. Plates were covered with gasket lids and incubated for 10 minutes at room temperature.
7. Luminescence was measured on a ViewLux plate reader (PerkinElmer).
Potency is the fitted concentration of half-maximal effect.

With `Cc1cnc(NC(=O)c2cc(Oc3cnc(C(=O)N(C)C)nc3)c3cc(C)oc3c2)cn1` as the molecule, how does the Potency read?
The Potency was “inactive”.

For `C/C(=C/CCC(CO)C1CCC2(C)C3CCC4C(C)(C)C(OC5OC(CO)C(O)C(O)C5O)CC(O)C45CC35CCC12C)COC1OC(CO)C(O)C(O)C1O` (stereo not given), which Potency is on record?
Its Potency is “inactive”.

For `CNCCn1c(=O)c2cc(OC)c(OC)cc2c2cnc3cc4c(cc3c21)OCO4`, which Potency is on record?
Its Potency is 0.0121 µM (active).

For `O=C(O)c1cc(=O)c2ccccc2o1`, which Potency is on record?
Its Potency is “inactive”.

Which Potency does the source give for `Cc1nc2c(O)cccc2c(=O)[nH]1` here?
Its Potency is “inactive”.

With `NCC(CNc1nc(Nc2cccc(NC(=O)N3CCCC3)c2)ncc1I)C(=O)c1cccs1` (stereo not given) as the molecule, how does the Potency read?
The Potency was 0.231 µM (active).

For `COc1ccc(-c2cnc(-c3cccc4c3-c3ccccc3C4=O)o2)cc1`, which Potency is on record?
The Potency was 0.0709 µM (active).

With `Cc1c(C)n(Cc2ccc(-c3ccccc3C(=O)O)cc2)c2ccc(C(=O)N[C@@H](C)c3ccc([N+](=O)[O-])cc3)cc12` as the molecule, how does the Potency read?
Its Potency is 20.9 µM (active).

For `O=C(O)c1cc(O[C@@H]2O[C@H](CO)[C@@H](O)[C@H](O)[C@H]2O)ccc1O`, which Potency is on record?
The Potency was “inactive”.

With `N#Cc1ccc2ncnc(NCCc3ccccc3)c2c1` as the molecule, how does the Potency read?
Its Potency is 4.11 µM (active).

With `C/C=C(/C=C(C)/C=C/C=C/C=C(\C)C(=O)C12OC1C(O)(CCO)NC2=O)C(=O)OC` (stereo not given) as the molecule, how does the Potency read?
The Potency was 11.2 µM (active).

Which Potency does the source give for `Cc1c(C(N)=O)cc([N+](=O)[O-])cc1[N+](=O)[O-]` here?
Its Potency is “inactive”.

With `CN(C)c1ccc2nc3ccc(=[N+](C)C)cc-3sc2c1` as the molecule, how does the Potency read?
Its Potency is 372 nM (active) and 841 nM (active).

For `COc1c2c(c(C)c3c1C(=O)OC3)OC1(C)CC(O)C34OC(O)(CCC3(C)C1C2)OC4(C)C` (stereo not given), which Potency is on record?
The Potency was “inactive”.

Which Potency does the source give for `c1cc(OCCN2CCCCC2)cc(-c2n[nH]c3ccc(-c4ncn[nH]4)cc23)c1` here?
Its Potency is 1.16 µM (active).

With `COc1cc(Br)c(S(=O)(=O)Nc2ccc(Cl)c(O[C@@H]3CCN(C)C3)c2)cc1OC` as the molecule, how does the Potency read?
The Potency was 6.51 µM (active).

For `CCn1cc(C2=NOC(C(=O)Nc3c(C)n(C)n(-c4ccccc4)c3=O)C2)c(C)n1` (stereo not given), which Potency is on record?
The Potency was “inactive”.

With `N#Cc1ccc(-c2ccc(S(=O)(=O)Nc3cccc(N)n3)cc2)cc1` as the molecule, how does the Potency read?
Its Potency is 7.31 µM (active).

For `COc1cc(-c2ccc(O)cc2)c(OC)c(O)c1C1=CC(=O)OC1CC(=O)O` (stereo not given), which Potency is on record?
The Potency was “inactive”.

Which Potency does the source give for `CCc1cc2cc(OC)c(OC)cc2c(Cc2ccccc2)n1` here?
Its Potency is 10.6 µM (active).

For `CC(C)OC(=O)OCOP(=O)(COC(C)Cn1cnc2c(N)ncnc21)OCOC(=O)OC(C)C` (stereo not given), which Potency is on record?
Its Potency is 2.06 µM (active).

With `Cc1ccc(O)cc1` as the molecule, how does the Potency read?
The Potency was “inactive”.

Which viability, % of control does the source give for `C/C=C(\C)C(=O)OC[C@H]1O[C@H](O[C@H]2O[C@H](CO)[C@@H](OC(=O)/C(C)=C/C)[C@H](O)[C@H]2O[C@@H]2O[C@H](CO)[C@@H](O)[C@H](O)[C@H]2O)[C@H](O[C@@H]2O[C@H](CO)[C@@H](O)[C@H](O)[C@H]2O)[C@@H](O)[C@@H]1O` here?
The viability, % of control was 92.1% [at 9.25 µM] (inactive).

Which Potency does the source give for `NC(=O)c1cc[n+](CC2=C(C(=O)[O-])N3C(=O)[C@@H](NC(=O)Cc4cccs4)[C@H]3SC2)cc1` here?
The Potency was “inactive”.

For `CN(C)C(=O)COC(=O)c1cc(-c2ccc(C3CCNCC3)cc2)c2ccc(-c3ccc(C(F)(F)F)cc3)cc2c1`, which Potency is on record?
Its Potency is 5.17 µM (active).

With `Cc1ccc(S(=O)(=O)NC(=O)NN2CC3CCCC3C2)cc1` (stereo not given) as the molecule, how does the Potency read?
Its Potency is “inactive”.

For `CCCC(=O)O[C@]1(C(=O)CCl)[C@@H](C)C[C@H]2[C@@H]3CCC4=CC(=O)C=C[C@]4(C)[C@@]3(F)C(=O)C[C@@]21C`, which Potency is on record?
Its Potency is 13.3 µM (active).

For `CCn1c(=O)n([C@H]2CCCN(c3nccc(-c4cc5ccccc5o4)n3)C2)c2ccccc21`, which Potency is on record?
The Potency was 23.1 µM (active).

For `CCCCc1oc2ccc(NS(C)(=O)=O)cc2c1C(=O)c1ccc(OCCCN(CCCC)CCCC)cc1`, which Potency is on record?
The Potency was 2.99 µM (active) and 2.91 µM (active) and 6.61 µM (active).

With `C=CC(=O)Nc1cccc(Oc2nc(Nc3ccc(N4CCN(C)CC4)cc3OC)ncc2Cl)c1` as the molecule, how does the Potency read?
The Potency was 2.06 µM (active) and 2.95 µM (active).

With `O=C(OC[C@H]1O[C@H](O[C@H]2CO[C@H](CO)[C@@H](O)[C@@H]2O)[C@H](O)[C@@H](O)[C@H]1O)c1ccccc1` as the molecule, how does the Potency read?
Its Potency is “inactive”.

Which Potency does the source give for `CC(=O)O[C@@](C)(C(=O)/C=C/C(C)(C)O)[C@H]1[C@H](O)C[C@@]2(C)[C@@H]3CC=C4[C@@H](C=C(O)C(=O)C4(C)C)[C@]3(C)C(=O)C[C@]12C` here?
The Potency was 0.252 µM (active).

Which Potency does the source give for `CS(=O)(=O)N1CCN(Cc2cc3nc(-c4cccc5[nH]ncc45)nc(N4CCOCC4)c3s2)CC1` here?
Its Potency is 461 nM (active) and 2.09 µM (active).

Which Potency does the source give for `COc1cc(CCc2cc(NC(=O)c3ccc(N4CC(C)NC(C)C4)cc3)n[nH]2)cc(OC)c1` (stereo not given) here?
Its Potency is 1.03 µM (active).

Which Potency does the source give for `COC(=O)C1=CO[C@@H](O[C@@H]2O[C@H](CO)[C@@H](O)[C@H](O)[C@H]2O)[C@@H]2[C@@H](C)[C@@H](O)C(O)[C@H]12` (stereo not given in full) here?
The Potency was “inactive”.

With `CC(C)(C)c1nnc(NS(=O)(=O)c2ccc(N)cc2)s1` as the molecule, how does the Potency read?
Its Potency is “inactive”.

Which Potency does the source give for `CC(C)CCCCC(=O)N[C@@H](CO)C(=O)N[C@@H](CC(C)C)C(=O)[C@@]1(CO)CO1` here?
The Potency was 7.31 µM (active).

With `COc1ccc(Cl)c(Nc2nc3ccccc3nc2NS(=O)(=O)c2cccc(NC(=O)C(C)(C)N)c2)c1` as the molecule, how does the Potency read?
The Potency was 8.2 µM (active).

For `CCN(c1cc(-c2ccc(CN3CCOCC3)cc2)cc(C(=O)NCc2c(C)cc(C)[nH]c2=O)c1C)C1CCOCC1`, which Potency is on record?
Its Potency is 20.6 µM (active).

With `C[C@@H](c1ncncc1F)[C@](O)(Cn1cncn1)c1ccc(F)cc1F` as the molecule, how does the Potency read?
The Potency was “inactive”.
